Screens: PubChem BioAssay, The Scripps Research Institute Molecular Screening Center
Only some compounds are listed: those with a hit (about 2.3% of all), similar ones and a draw of the others.
M1 antag: human CHRM1 antagonism; P11229; CHO-K1 hM1, Fluo-8 calcium fluorescence, ACh EC80 antagonist; inhibition, % at 3 µM; hit rate 1.3% among 360,000;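 active = percent inhibition above its own plate's cutoff, namely the mean of that plate's compound wells plus 3 SD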;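 note: peak over basal fluorescence ratio during 140 s after agonist addition; 0% = ACh EC80 plus DMSO and 100% = DMSO alone without agonist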
Target sequence (P11229 whole entry, looked up): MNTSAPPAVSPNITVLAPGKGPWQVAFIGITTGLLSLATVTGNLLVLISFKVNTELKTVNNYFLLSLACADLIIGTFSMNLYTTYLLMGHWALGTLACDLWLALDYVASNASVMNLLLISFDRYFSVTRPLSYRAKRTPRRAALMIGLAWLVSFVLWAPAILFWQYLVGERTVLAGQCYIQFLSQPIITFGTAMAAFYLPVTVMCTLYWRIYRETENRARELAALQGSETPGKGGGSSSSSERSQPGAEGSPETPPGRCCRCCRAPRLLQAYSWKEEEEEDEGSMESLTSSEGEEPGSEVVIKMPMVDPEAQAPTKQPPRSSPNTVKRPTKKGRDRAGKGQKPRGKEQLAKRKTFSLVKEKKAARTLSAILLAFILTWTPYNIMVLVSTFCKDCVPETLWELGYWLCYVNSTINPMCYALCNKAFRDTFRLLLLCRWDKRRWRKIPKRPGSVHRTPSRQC
CHO-K1 Ca PAM: counter-screen for M1 PAMs: effect in parental CHO-K1 cells; activation, % at 3 µM; ATP EC20, Fluo-8 calcium fluorescence; 0% at ATP EC20, 100% at ATP max; hit rate 0.02% among 360,000;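 active = activation above the run cutoff, the mean activation of all test compounds plus 3 SD, cut at about 40% in these data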;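 note: peak over basal fluorescence ratio in a 140 s read after ATP addition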
CHO-K1 Ca antag: M1 antagonist counterscreen hit in parental CHO-K1 cells. ATP-induced calcium, Fluo-8 fluorescence. inhibition, % at 3 µM. hit rate 0.6% among 360,000. AID 602250;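 active = inhibition above a per-plate cutoff, the plate's mean sample inhibition plus 3 SD, cut at about 24% in these data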;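 note: 0% = DMSO plus EC80 ATP and 100% = DMSO alone without ATP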
M1 ag parental: nonselective activator or artifact in parental CHO-K1 cells; activation, % at 3 µM; Fluo-8 calcium fluorescence; scaled to maximal ATP response, vehicle zero; hit rate 0.48% among 360,000; in the data active = activation above about 15%;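 note: untransfected CHO-K1 host cells lacking M1 receptor as counterscreen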
CHRM1 agonist: human M1 muscarinic receptor agonism | P11229 | CHO-K1 hM1, Fluo-8 calcium fluorescence, agonist mode; 0% DMSO, 100% acetylcholine EC100 | activation, % at 3 µM | hit rate 0.33% among 360,000 | AID 588814;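 active = activation above the run's mean compound activation plus 3 SD, cut at about 16% in these data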;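 note: peak over basal fluorescence ratio within a 140 s kinetic read after compound addition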
M1 PAM: human CHRM1 positive allosteric modulation; CHO-K1 hM1, Fluo-8 calcium fluorescence, ACh EC20; 0% = ACh EC20, 100% = maximal ACh; activation, % at 3 µM; hit rate 0.088% among 360,000; AID 588819; in the data active = activation above about 19%, passing the limit was not always enough
* marks the source's active call; other numbers are inactive results.

SMILES | M1 antag | CHO-K1 Ca PAM | CHO-K1 Ca antag | M1 ag parental | CHRM1 agonist | M1 PAM
Cc1cccc(NC(=O)COC(=O)c2cccc3c2C(=O)c2ccccc2C3=O)c1C | 29* | 17 | -4 | 4 | -7 | -17
CCOC(=O)C1(C)CCCCN1C(=O)c1ccc(N(C)C)cc1 (stereo not given) | -13 | -3 | 18 | 0 | 0 | 10
CCN(CC(=O)Nc1ccc(S(=O)(=O)N2CCOCC2)cc1)Cc1ccccc1 | -7 | -3 | 7 | 0 | -7 | 1
Cc1ccc(C(C(=O)NC2CCCCC2)N(CC2CCCO2)C(=O)CNC(=O)c2cccs2)cc1 (stereo not given) | 37* | -2 | -1 | 0 | -1 | -18
CCc1nc2ccc(C(=O)NCCN3CCOCC3)cn2c1N(CC)CCOC | 2 | -9 | 1 | -1 | -6 | 0
Cc1ccc2nc(C)c(CN3CCN(c4ccc([N+](=O)[O-])cc4Cl)CC3)n2c1 | 37* | -20 | 23 | 10 | -6 | -20
COc1cc(C2Nc3ccccc3C(=O)N2NS(C)(=O)=O)c([N+](=O)[O-])cc1OC (stereo not given) | -4 | 7 | -7 | 0 | -3 | 27*
COc1cc(OC)cc(-c2n[nH]c(=S)n2-c2ccc3c(c2)OCCO3)c1 | 26* | -12 | 19 | 0 | -4 | -14
COc1ccc(OCC(=O)N/N=C2\CCCc3ccccc32)cc1 | 11 | -15 | 25* | 4 | -5 | -8
CCOc1ccc(-c2c(C(=O)N/N=C/c3ccc(OC(C)C)cc3)nnn2-c2nonc2N)cc1 | 5 | 29 | -2 | 6 | 21* | 10
COc1ccc(C(=O)NC(=S)NNC(=O)[C@H]2C[C@@H]2c2ccccc2)cc1OC | -13 | -12 | 12 | 3 | 19* | 11
O=C(C[N+]1(CC#Cc2ccccc2)CCCCC1)c1ccccc1 | 44* | -14 | 3 | 0 | -6 | -16
CCN1CCN(c2ccc(S(=O)(=O)N3CCCCC3)cc2NC(=O)Cc2ccc(Cl)c(Cl)c2)CC1 | 14 | 0 | 29* | 18* | 11 | -6
CCOC(=O)C1CCCN(C2CCN(Cc3nc(-c4ccccc4)no3)CC2)C1 (stereo not given) | 42* | 11 | -1 | 1 | 42* | -22
Cc1c(C)c(C)c(C(=O)C2CCN(c3ccc([N+](=O)[O-])cn3)CC2)c(C)c1C | -11 | 20 | -15 | 0 | -2 | 2
Cc1cc(Br)c(Oc2cc(NN3CCCCC3)c([N+](=O)[O-])cc2[N+](=O)[O-])c(Br)c1 | -3 | -14 | -4 | 0 | 0 | 7
CCN1/C(=C/C(C)=O)Sc2ccc(OC)cc21 | -1 | 8 | -18 | 0 | -3 | 6
COc1ccc2[nH]c3c(=O)n(N)c(=O)[nH]c3c2c1 | -8 | 18 | -21 | 2 | -5 | 6
N#C/C(=C/c1ccc(N2CCCCC2)o1)C(=O)Nc1ccc2ccccc2c1 | 87* | -13 | 85* | 266* | 240* | -32
Cn1c(=O)c2cc(NC(=O)CCc3ccccc3)ccc2n1Cc1cccc(C(F)(F)F)c1 | -6 | 10 | -4 | 5 | 1 | 1
COc1ccc(CNC(=O)C2CCC(CNS(=O)(=O)c3ccc(C)cc3)CC2)cc1 (stereo not given) | -7 | -13 | -5 | 2 | -1 | 8
CCOC(=O)Cn1ccc(NC(=O)c2ccc(F)cc2)n1 | -3 | 6 | 1 | 2 | -4 | 0
CN(CC(=O)Nc1c(Cl)cccc1Cl)C(=O)c1cc(S(=O)(=O)N(C)C)ccc1N1CCCC1 | 0 | 0 | -10 | 1 | -4 | 2
CCCCN(C(=O)c1cc(S(=O)(=O)N2CCCCCC2)ccc1OC)c1c(N)n(CCC)c(=O)[nH]c1=O | -6 | -37 | 25* | 0 | 7 | 16
Cc1cc(C)c(NC(=O)C2CCCN2CCC(C)C)c(C)c1 (stereo not given) | -2 | 14 | -6 | 1 | -3 | 3
SMILES | M1 antag | CHO-K1 Ca PAM | CHO-K1 Ca antag | M1 ag parental | CHRM1 agonist | M1 PAM
C#CC[N+]1(CC#Cc2cccc(C)c2)CCCCC1 | 4 | 23 | -12 | 1 | -13 | 0
C=CCc1ccccc1OCC(O)CN1CCN(C(=O)OCC)CC1 (stereo not given) | 28 | 22 | -10 | 3 | 43* | -21
O=C(NCc1ccccn1)c1ccc(Cl)c(NC2=NC3CS(=O)(=O)CC3S2)c1 (stereo not given) | 2 | 8 | -16 | 1 | -2 | 0
O=C(Nc1ncccc1O)c1ccc(Cl)c(S(=O)(=O)N2CCCCC2)c1 | 16 | -14 | 38* | 0 | -2 | -6
c1ccc(Oc2cccc(OCCCCN3CCCC3)c2)cc1 | 40* | 19 | -4 | 3 | -11 | -28
CCN1C(=O)[C@H]2[C@@H](c3ccc(C)cc3)N[C@]3(CCCN(Cc4ccc(F)cc4)C3=O)[C@H]2C1=O | -9 | -12 | 25* | -1 | -5 | -1
O=C(CCc1nc2ccccc2c(=O)[nH]1)NCCN1C(=O)S/C(=C\c2ccc(Cl)cc2Cl)C1=O | 26* | 11 | 3 | 1 | 0 | -11
Cc1ccc(N(c2ncnc(N)c2[N+](=O)[O-])C2CCCCC2)cc1 | 49* | -3 | -8 | 0 | -7 | -22
CC1CCCN(CCCNC(=O)C2CCC(CNS(=O)(=O)c3cccc4nsnc34)CC2)C1 (stereo not given) | 45* | 26 | -20 | 0 | -5 | -19
O=C1c2cc(Br)ccc2OC2C=CC=CC12 (stereo not given) | -2 | 15 | -15 | 0 | -10 | -9
CCN(CC)S(=O)(=O)c1ccc(C(=O)NCc2ccc3c(c2)cc(C)n3C)cc1 | 57* | 7 | -5 | 1 | -11 | -31
CCCN(CC#CC(O)(c1ccccc1)c1cccnc1)CCC (stereo not given) | 14 | 9 | -17 | 0 | -6 | -10
O=C(Cc1ccccc1)Nc1nc(-c2ccc(F)c(F)c2)cs1 | 37* | -3 | 5 | 7 | -8 | -30
COc1cc(CN2CCN(C(O)(c3ccccc3)c3ccccc3)CC2)cc(OC)c1OC | 62* | -6 | 10 | 2 | -9 | -28
O=C(c1ccc2c(c1)OCO2)C1CCCN(Cc2ccc(OC(F)F)cc2)C1 (stereo not given) | 91* | 4 | -5 | 9 | 0 | -24
CCN1C[C@@H]2[C@@H]3C(=O)N(Cc4ccccc4)C(=O)[C@@H]3[C@](C)(C1=O)N2C(=O)c1ccccc1 | -5 | 14 | -19 | 0 | -2 | 8
Cc1cccc(N2CCC(N3CCN(C4CCCCC4)C(CCO)C3)CC2)c1C (stereo not given) | -1 | 12 | -4 | 4 | -12 | -6
CN1CCN(c2nc(-c3ccc(Cl)c(Cl)c3)nc3ccccc23)CC1 | -5 | 1 | -4 | 0 | -2 | 1
CCn1c(=O)c(C(=O)NNC(=O)c2ccccc2Cl)c(O)c2ccccc21 | 2 | 22 | -16 | 35* | 18* | -4
COc1ccc(C(=O)Cn2c(N3CCCCC3)nc3c2c(=O)n(C)c(=O)n3C)cc1OC | 5 | 15 | 2 | 18* | -4 | 6
